Data as given in PubChem BioAssay (Tox21).
Values joined by “and” are separate entries in the source; they are usually repeats but may differ in a detail not shown here. Identical values can stand only once. Active and inactive are the calls of the source. Calls follow the shape of the dose curve; as a rule, active = well fitted curve in the direction sought with a large enough effect in the repeat runs; inconclusive = weak or mixed curves; inactive = flat fitted curve, though single readings scatter.

Tests used:
[1] = qHTS assay to test for compound auto fluorescence at 535 nm (green) in HEK293 cells (AID 720680)
[2] = qHTS assay to test for compound auto fluorescence at 460 nm (blue) in HEK293 cell free culture (AID 720681); also: potency is read from the fitted curve at half-maximal effect
Method in brief: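 Test compounds were pinned into cell-free culture medium (DMEM with 10% FBS) and fluorescence was read directly at Ex/Em 405/460 nm. Signals were expressed as fluorescence equivalents of triamterene, with DMSO vehicle as control.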

[3] = qHTS assay to test for compound auto fluorescence at 535 nm (green) in HEK293 cell free culture (AID 720682)
Method in brief: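 DMEM + 10% FBS, cell-free; cpd or DMSO pinned in; Ex485/Em535 read; output as fluorescein-equivalent signal.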

[4] = qHTS assay to test for compound auto fluorescence at 590 nm (red) in HEK293 cell free culture (AID 720683); also: potency is read from the fitted curve at half-maximal effect
Method in brief: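 Tox21 10K library compounds were pinned into cell-free DMEM with 10% FBS and fluorescence was read at excitation 540 nm. Activity is expressed as Rose Bengal sodium equivalency.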

[5] = qHTS assay to test for compound auto fluorescence at 590 nm (red) in HepG2 cell free culture (AID 720684); also: potency is read from the fitted curve at half-maximal effect
Method in brief: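 Measured in medium alone (MEM containing 10% FBS) following pintool addition of compound; emission at 590 nm with 540 nm excitation, referenced to Rose Bengal sodium.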

[6] = qHTS assay to test for compound auto fluorescence at 460 nm (blue) in HepG2 cell free culture (AID 720685); also: potency is read from the fitted curve at half-maximal effect
Method in brief: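 Compound (23 nL) or DMSO pinned into cell-free MEM with 10% FBS; blue fluorescence read at 405/460 nm excitation/emission, expressed as auto-fluorescence equivalency to triamterene.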

[7] = qHTS assay to test for compound auto fluorescence at 535 nm (green) in HepG2 cell free culture (AID 720686)
[8] = qHTS assay to test for compound auto fluorescence at 460 nm (blue) in HepG2 cells (AID 720687); also: potency is read from the fitted curve at half-maximal effect
Method in brief: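 Cells (2,000/well in MEM with 10% FBS) attached overnight at 37 C, then were exposed to compound or DMSO for 1 hr at 37 C, 5% CO2. Fluorescence read at Ex/Em 405/460 nm, expressed as triamterene-equivalent signal.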

Measured: Potency
Tags tell the direction and shape of the fitted curve or compound fluorescence and quenching.

CN1CCN(CCC(=O)N2c3ccccc3Sc3ccc(C(F)(F)F)cc32)CC1
inactive: [1] | [2] | [3] | [4] | [5] | [6] | [7] | [8]

CC(C)(C)CC(C)(C)c1ccc(O)c(Cc2ccc(Cl)cc2Cl)c1
inactive: [1] | [2] | [3] | [4] | [5] | [6] | [7] | [8]

CC(C)c1ccc2c(c1)CC[C@H]1[C@](C)(CN)CCC[C@]21C
inactive: [1] | [2] | [3] | [4] | [5] | [6] | [7] | [8]

C[C@@H](NCCCc1cccc(C(F)(F)F)c1)c1cccc2ccccc12
inactive: [1] | [2] | [3] | [4] | [5] | [6] | [7] | [8]

N=C1N=C(N)c2ccccc21
inactive: [1] | [2] | [3] | [4] | [5] | [6] | [7] | [8]

C=CC(=O)OCCn1c(=O)n(CCOC(=O)C=C)c(=O)n(CCOC(=O)C=C)c1=O
inactive: [1] | [2] | [3] | [4] | [5] | [6] | [7] | [8]

CC/C(=C(\c1ccc(O)cc1)c1ccc(OCCN(C)C)cc1)c1ccccc1
inactive: [1] | [2] | [3] | [4] | [5] | [6] | [7] | [8]

O=C(Nc1cccc([N+](=O)[O-])c1)c1cc2ccccc2cc1O
inactive: [1] | [2] | [3] | [4] | [5] | [6] | [7] | [8]

Cc1cc(O)c2ccccc2c1O
inactive: [1] | [2] | [3] | [4] | [5] | [6] | [7] | [8]

CCN1/C(=C/C=C/c2sc3ccccc3[n+]2CC)Sc2ccccc21
inactive: [1] | [2] | [3] | [6] | [7] | [8]
active: [4] 11.2 µM [fluorescent] | [5] 14.1 µM [fluorescent]

O=c1[nH]cnc2nc[nH]c12
inactive: [1] | [2] | [3] | [4] | [5] | [6] | [7] | [8]

CCCC1O[C@@H]2C[C@H]3[C@@H]4CCC5=CC(=O)C=C[C@]5(C)[C@H]4[C@@H](O)C[C@]3(C)[C@]2(C(=O)CO)O1 (some centres not stated)
inactive: [1] | [2] | [3] | [4] | [5] | [6] | [7] | [8]

C=C(C)C(=O)OCC(O)COc1ccc(C(C)(C)c2ccc(OCC(O)COC(=O)C(=C)C)cc2)cc1 (configuration not stated)
inactive: [1] | [2] | [3] | [4] | [5] | [6] | [7] | [8]

Nc1c2ccccc2nc2ccccc12
active: [2] 11.2 µM and 15.8 µM | [6] 14.1 µM [fluorescent] and 15.8 µM [fluorescent] | [8] 11.2 µM [fluorescent] and 15.8 µM [fluorescent]
inactive: [1] | [3] | [4] | [5] | [7]

CC(C)C(C)(C)C(C)(C)C(C)(C)S
inactive: [1] | [2] | [3] | [4] | [5] | [6] | [7] | [8]

CCCCC(CC)CN=C(N)NC(N)=NCCCCCCN=C(N)NC(N)=NCC(CC)CCCC (configuration not stated)
inactive: [1] | [2] | [3] | [4] | [5] | [6] | [7] | [8]

Clc1ccc2cc3ccccc3cc2c1
inactive: [1] | [2] | [3] | [4] | [5] | [6] | [7] | [8]

O=C(Nc1ccc(Oc2ccc(Cl)cc2)c(Cl)c1)c1cc(I)cc(I)c1O
inactive: [1] | [2] | [3] | [4] | [5] | [6] | [7] | [8]

CC1(C)CCC(C)(C)c2cc(C(=O)Nc3ccc(C(=O)O)cc3)ccc21
inactive: [1] | [2] | [3] | [4] | [5] | [6] | [7] | [8]

CCCCCCCCn1sc(Cl)c(Cl)c1=O
inactive: [1] | [2] | [3] | [4] | [5] | [6] | [7] | [8]

Cc1c(C)c2c(c(C)c1O)CCC(C)(COc1ccc(CC3SC(=O)NC3=O)cc1)O2 (configuration not stated)
inactive: [1] | [2] | [3] | [4] | [5] | [6] | [7] | [8]

OCCN(CCO)c1nc(N2CCCCC2)c2nc(N(CCO)CCO)nc(N3CCCCC3)c2n1
active: [2] 12.6 µM | [6] 12.6 µM [fluorescent] | [8] 12.6 µM [fluorescent]
inactive: [1] | [3] | [4] | [5] | [7]

CC1=C(/C=C/C(C)=C/C=C/C(C)=C/C=O)C(C)(C)CCC1
inactive: [1] | [2] | [3] | [4] | [5] | [6] | [7] | [8]

COc1cc(-c2ccc(N=C=O)c(OC)c2)ccc1N=C=O
inactive: [1] | [2] | [3] | [4] | [5] | [6] | [7] | [8]
